{"source": "PubChem BioAssay (NCATS)", "note": "Where “and” joins values, the source holds several entries; their conditions need not be identical. Identical values can stand only once. Records with an inconclusive call do not appear. A call without a number means that no potency is given here. Where a structure was tested more than once in an assay, its records may differ in their call. Calls of active or inactive are those of the source. The call rests on the fitted dose curve; in most records, active means well fitted inhibition curve with a large enough effect; inconclusive means small, poorly fitted or top-dose-only effect; inactive means no such curve, though single readings can be large or run the other way."}
{"experiment": "NS1 protein of Zika virus - qHTS assay to identify small molecule inhibitors in human HEK 293 cells (AID 1347053); further: nearly all actives have a fitted effect of over 55% in size; further: potency means the concentration at half of the fitted maximal effect", "conditions": "HEK293 ZIKV MR766 infection, NS1 TR-FRET, 24 h; series mostly up to 46.1 µM; activity change, negative = inhibition: at the top concentration", "text": "National Center for Advancing Translational Sciences [NCATS]\nJohns Hopkins University School of Medicine\nThe non-structural 1 (NS1) protein of zika virus is known to associate with the viral replication complex. This cell-based TR-FRET ZIKV NS-1 assay measures the increased NS-1 protein in human HEK 293 cells after a 24-hour Zika virus infection by a TR-FRET assay readout. A decrease in the Time-resolved fluorescence energy transfer (TR-FRET) signal in this assay by small molecule treatment indicates an inhibitory effect of the small molecule on the expression of Zika virus NS1 correlating with Zika virus replication.\nHEK 293 cells were cultured in EMEM (ATCC, Cat. # 30-2003) medium with 10% fetal bovine serum (GE healthcare Life Sciences, Cat. # SH30071.03), and 1% Pen/Strep (Gibco, Cat. # 15140-122). Cells were seeded in the assay plate and incubated at 37 C with 5% CO2 for 20 hours. Compounds were added to cells and incubated for one hour before addition of ZIKV MR766 strain solution to cells (MOI = 0.5). After an incubation at 37 C for 24 hours, the reagent mixture of TR-FRET ZIKV NS1 assay using two anti-ZIKV NS1 antibodies was added to assay plates. The TR-FRET signals in assay plates were measured using an Envision plate reader (PerkinElmer). Data were normalized by using the cell-containing wells without ZIKV as a negative control (0% NS-1) and wells containing ZIKV infected cells as a positive control (100% NS-1 level)."}
{"compound": "CCN1CCCC1CNC(=O)c1cc(S(=O)(=O)CC)c(N)cc1OC", "note": "(stereo not given)", "Potency": "inactive"}
{"compound": "CN1C(C(=O)Nc2ccccn2)=C(O)c2ccccc2S1(=O)=O", "Potency": "inactive"}
{"compound": "CN(C)c1nc(N(C)C)nc(N(C)C)n1", "Potency": "inactive"}
{"compound": "NCCS(=O)(=O)O", "Potency": "inactive"}
{"compound": "C[C@](N)(Cc1ccc(O)c(O)c1)C(=O)O", "Potency": "inactive"}
{"compound": "CN1CCC(=C2c3ccccc3C=Cc3ccccc32)CC1", "Potency": "inactive"}
{"compound": "Clc1ccc2nsnc2c1NC1=NCCN1", "Potency": "inactive"}
{"compound": "COc1cc2nc(N(C)CCCNC(=O)C3CCCO3)nc(N)c2cc1OC", "note": "(stereo not given)", "Potency": "inactive"}
{"compound": "O=C1Cc2cc(CCN3CCN(c4nsc5ccccc45)CC3)c(Cl)cc2N1", "Potency": "inactive"}
{"compound": "O=C(CCCN1CCC(O)(c2ccc(Cl)cc2)CC1)c1ccc(F)cc1", "Potency": "inactive"}
{"compound": "Nc1nc2c(ncn2COC(CO)CO)c(=O)[nH]1", "activity change, negative = inhibition": "-6.58% (inactive)"}
{"compound": "CC1(CN2CCC(n3c(=O)[nH]c4ccccc43)CC2)OCc2ccccc2-n2cccc21", "note": "(stereo not given)", "Potency": "inactive"}
{"compound": "CC[C@@]1(O)C(=O)OCc2c1cc1n(c2=O)Cc2cc3c(CN(C)C)c(O)ccc3nc2-1", "Potency": "inactive and 41.8 nM (active)"}
{"compound": "Cc1cn([C@H]2C[C@H](N=[N+]=[N-])[C@@H](CO)O2)c(=O)[nH]c1=O", "Potency": "inactive"}
{"compound": "O=C1c2c(O)ccc(O)c2C(=O)c2c(NCCNCCO)ccc(NCCNCCO)c21", "Potency": "833 nM (active)"}
{"compound": "Cc1ccc(C(=O)Nc2ccc(S(=O)(=O)O)c3cc(S(=O)(=O)O)cc(S(=O)(=O)O)c23)cc1NC(=O)c1cccc(NC(=O)Nc2cccc(C(=O)Nc3cc(C(=O)Nc4ccc(S(=O)(=O)O)c5cc(S(=O)(=O)O)cc(S(=O)(=O)O)c45)ccc3C)c2)c1", "Potency": "inactive"}
{"compound": "CN(C)CCCN1c2ccccc2CCc2ccc(Cl)cc21", "Potency": "inactive"}
{"compound": "COc1cc2nc(N3CCN(C(=O)C4COc5ccccc5O4)CC3)nc(N)c2cc1OC", "note": "(stereo not given)", "Potency": "inactive"}
{"compound": "C[C@H]1c2cccc(O)c2C(O)=C2C(=O)[C@]3(O)C(O)=C(C(N)=O)C(=O)[C@@H](N(C)C)[C@@H]3[C@@H](O)[C@@H]21", "Potency": "inactive"}
{"compound": "CC[N+](CC)(CC)CCOc1cccc(OCC[N+](CC)(CC)CC)c1OCC[N+](CC)(CC)CC", "Potency": "inactive"}
{"compound": "O=c1c(-c2ccc(O)cc2)coc2cc(O)cc(O)c12", "Potency": "inactive"}
{"compound": "COc1nc(C)nc(Cl)c1NC1=NCCN1", "Potency": "inactive"}
{"compound": "Cc1cc(C(C)(C)C)cc(C)c1CC1=NCCN1", "Potency": "inactive"}
{"compound": "COc1ccccc1OCCNCC(O)COc1cccc2[nH]c3ccccc3c12", "note": "(stereo not given)", "Potency": "inactive"}
{"compound": "Cc1cn([C@H]2C=C[C@@H](CO)O2)c(=O)[nH]c1=O", "Potency": "inactive"}
{"compound": "Cn1cnc2c1c(=O)[nH]c(=O)n2C", "Potency": "inactive"}
{"compound": "CS(=O)(=O)CCNCc1ccc(-c2ccc3ncnc(Nc4ccc(OCc5cccc(F)c5)c(Cl)c4)c3c2)o1", "Potency": "inactive"}
{"compound": "NC12CC3CC(CC(C3)C1)C2", "Potency": "inactive"}
{"compound": "CN(CCOc1ccc(NS(C)(=O)=O)cc1)CCc1ccc(NS(C)(=O)=O)cc1", "Potency": "inactive"}
{"compound": "O=c1c(O)c(-c2ccc(O)c(O)c2)oc2cc(O)cc(O)c12", "Potency": "inactive"}
{"compound": "CN(C)CCC=C1c2ccccc2C=Cc2ccccc21", "Potency": "inactive"}
{"compound": "Clc1ccccc1C(c1ccccc1)(c1ccccc1)n1ccnc1", "Potency": "inactive"}
{"compound": "Clc1ccc2c(c1)C(N1CCNCC1)=Nc1ccccc1O2", "Potency": "inactive"}
{"compound": "Cn1c(=O)c2[nH]cnc2n(C)c1=O", "Potency": "inactive"}
{"compound": "CN1CCN2c3ccccc3Cc3ccccc3C2C1", "note": "(stereo not given)", "Potency": "inactive"}
{"compound": "CC12CC3CC(C)(C1)CC(N)(C3)C2", "Potency": "inactive"}
{"compound": "Cc1cc(C(C)(C)C)c(O)c(C)c1CC1=NCCN1", "Potency": "inactive"}
{"compound": "O=C(c1ccc(OCCN2CCCCC2)cc1)c1c(-c2ccc(O)cc2)sc2cc(O)ccc12", "Potency": "inactive"}
{"compound": "NCCCCCC(=O)O", "Potency": "inactive"}
{"compound": "NC(CO)C(=O)NNCc1ccc(O)c(O)c1O", "note": "(stereo not given)", "Potency": "inactive"}
